According to PubChem BioAssay AID1117319 (Southern Research Institute, 2015):
Several values for one entry are separate records, joined by “and”; a condition that tells them apart may be missing. Equal entries are not always repeated. About 1,500 (0.58%) of roughly 260,000 compounds were called active. Another 5% or so got no clear call; they are omitted.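 How the source made its calls: active means inhibition above a set limit at one or more doses, reproduced on every date tested; inconclusive means results disagree between test dates, or hit never tested in dose response; inactive means the rest.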 The list is a sample of the results. Results with a measured potency or affinity are listed apart.

Biological target: Virion infectivity factor (Human immunodeficiency virus type 1 group M subtype B (isolate BH10)) + Virion infectivity factor (Human immunodeficiency virus type 1 group M subtype B (isolate BRU/LAI)) + Virion infectivity factor (Human immunodeficiency virus type 1 group M subtype B (isolate PCV12)) + Virion infectivity factor (Human immunodeficiency virus type 1 group M subtype B (isolate HXB2)) + DNA dC->dU-editing enzyme APOBEC-3G (Homo sapiens) (UniProt P69720+P69721+P69722+P69723+Q9HC16)
Assay: inhibitors of Vif binding to APOBEC3G peptide, primary screen, biochemical, TR-FRET, GST-Vif 1-94, biotin-A3G peptide, dose response retest (AID 1117319);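 further: Vif residues 1-94 fused to GST binding biotinylated APOBEC3G peptide 110-148; 0% = full assay without inhibitor and 100% = GST in place of GST-Vif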
Settings: stronger effect = higher value

inhibition, inactive:
CCS(=O)(=O)N1CCC(C(=O)NC2CCCCCCC2)CC1 1.17%, Cc1cc(C(=O)N2CCN(S(=O)(=O)c3ccc(C)c(C)c3)CC2)no1 3.5%, COc1ccc(C)cc1NC(=O)c1cnc2scc(C)n2c1=O -5.79%, COc1ccc2cc(C3CC(c4cccs4)=NN3S(C)(=O)=O)c(Cl)nc2c1 (stereo not drawn) -0.38%, COc1ccc2[nH]c(C(=O)NCc3ccccc3)c(C)c2c1 1.63%, Cc1ccc(NS(=O)(=O)c2csc(C(N)=O)c2)cc1C -5.43%, CN(CC(=O)NCCc1ccc(S(N)(=O)=O)cc1)Cc1ccc(Cl)cc1Cl 4.74%, Cc1cc([N+](=O)[O-])nn1CC(=O)N1CCc2ccccc2C1 -2.29%, Cc1ccc(C)c(NC(=O)CN(C)C(=O)Cc2coc3cc(C)c(C)cc23)c1 0.3%, O=C(COC(=O)c1cnccn1)Nc1cc(S(=O)(=O)N2CCOCC2)ccc1Cl -11.1%, Cc1cc([N+](=O)[O-])c(C)cc1-c1ccc(/C=N/n2cnnc2)o1 1.64%, COc1cc(-c2nc3ccccn3c2/N=C/c2cc(OC)c(O)cc2Cl)ccc1O 22.2%, O=[N+]([O-])c1ccc(-c2ccc(/C=N/c3c(-c4ccco4)nc4ccccn34)o2)cc1 7.55%, O=[N+]([O-])c1cc(-c2ccc(/C=N/n3cnnc3)o2)ccc1Cl 6.34%, c1ccc(Nc2c(-c3ccco3)nc3ccccn23)cc1 -2.7%, Cc1ccc(Nc2c(-c3ccco3)nc3ccccn23)cc1 12%, CN(C)c1ccc(-c2nc3ccccn3c2/N=C/c2ccc(Br)cc2)cc1 6.4%, O=[N+]([O-])c1ccc(-c2ccc(C=Nc3cccc4ccccc34)o2)cc1 3.05%, COc1cc2[nH]c(=S)n(Cc3cccs3)c(=O)c2cc1OC -5.73%, Cc1cc(C)cc(OCC(=O)NN2C(=O)c3ccccc3C2=O)c1 2.37%, Cc1ccc(N(CC(=O)NC(C)(C)C)C(=O)CS(=O)CC(=O)Nc2ccc(F)cc2)cc1 (stereo not drawn) 10.4%, CCN(CC(=O)Nc1ccc(OC)cc1)C(=O)c1ccc2c(c1)NC(=O)C(C)S2 (stereo not drawn) 6.39%, COc1cccc(C(=O)N2CCN(C(=O)c3cccc4ccccc34)CC2)c1OC 1.56%, CSC1=N/C(=C\c2ccccc2)C(=O)N1C 4.78%, O=C(CN1C(=O)S/C(=C/c2ccccn2)C1=O)N1CCOCC1 2.37%, CCCCCn1c(=NC(=O)c2ccco2)c(C(=O)OCC)cc2c(=O)n3ccccc3nc21 4.41% and -0.06%, COc1cc(-c2nnc(NC(=O)CCS(=O)(=O)c3ccccc3)o2)cc(OC)c1OC 2.37%, O=C1c2cccnc2C(=O)N1Cc1ccco1 7.44%, Cc1cc(/C=C2\SC(=S)N(Cc3ccco3)C2=O)c(C)n1-c1ccccc1 3.57%, O=C(O)Cn1cc(/C=C2/NC(=O)N(c3ccc(Cl)cc3)C2=O)c2ccccc21 -2.83%, Cc1cc(/C=C2/C(=O)NN(c3ccccc3)C2=O)c(C)n1-c1ccc(O)cc1 -5.99%, O=C(O)Cn1cc(/C=C2\SC(=O)N(c3ccccc3)C2=O)c2ccccc21 -7.51%, O=C1CNC(=S)N1Cc1ccc(F)cc1 5.9%, Cn1cccc1/C=C1\SC(=S)N(NC(=O)c2ccc(F)cc2)C1=O 14.3%, CC1(C)CC(=O)C2=C(C1)N(Cc1ccco1)C(=O)NC2(C(F)(F)F)C(F)(F)F -1.11%, CNC(=O)C[C@H]1C(=O)N(C2CCCCC2)C[C@@H]1C 8.77%, COCCn1c(C)cc(/C=C(\C#N)C(=O)OCC(=O)N(C)c2c(N)n(Cc3ccccc3)c(=O)[nH]c2=O)c1C 10.7%, N#Cc1c(F)cccc1NCc1cccs1 -3.38%, Cc1nc(C)c(C(=O)C2=C(O)C(=O)N(CCCn3ccnc3)C2c2ccc(Cl)cc2)s1 (stereo not drawn) 0.13%, COc1ccc(-c2cc(C(=O)N3CCC3)c3ccccc3n2)cc1OC -14.9%, Cc1ccc(C(=O)O)c(C(=O)Nc2nc3ccccc3s2)c1 -4.97%, O=C(/C=C/c1cccs1)Nc1ccc(N2CCOCC2)c(S(=O)(=O)Nc2ccccc2Cl)c1 -5.05%, O=C1Nc2ccccc2/C1=C\c1cccn1-c1ccc(OC(F)(F)F)cc1 5.25%, Cn1cccc1/C=C1\SC(=Nc2ccccc2)NC1=O -5.03%, O=Cc1cccn1-c1ccc2ccccc2c1 -0.71%, Cc1ccc(/C=C2/NC(=O)N(Cc3ccccc3)C2=O)s1 3.49%, O=C1N/C(=C/c2cccn2-c2ccc(F)cc2)C(=O)N1Cc1ccccc1 6.05%, Cn1c(=O)n(C)c2cc(/C=C3/NC(=O)N(Cc4ccccc4)C3=O)ccc21 -1.59%, CC1=CC2=NC(=O)/C(=C\c3cccn3CCOc3cccc(C)c3)C(=N)N2O1 -1.97%, COc1cccc(OCCn2cccc2/C=C2/C(=N)N3OC(C)=CC3=NC2=O)c1 1.07%, O=C(COC(=O)c1ccccc1Sc1ccc(C(F)(F)F)cc1[N+](=O)[O-])NC(=O)NC1CCCC1 -2.59%, CCCN1C(=O)/C(=c2\sc3nc(=O)c(Cc4ccc(C)cc4)nn3c2=O)c2ccccc21 1.89%, CC1(C(=O)O)CCC(C(=O)NNC(=O)c2ccccc2O)C1(C)C (stereo not drawn) -0.63%, COc1cc(/C=C2\SC(=O)N(CCNC(=O)c3c(C)noc3C)C2=O)cc(OC)c1OC -5.96%, Cc1ccc(S(=O)(=O)N2CCOCC2)cc1NC(=O)COC(=O)c1ccc2c(c1)OCCO2 -7.03%, O=C1N/C(=C/c2cccn2-c2ccc(F)cc2)C(=O)N1Cc1ccccc1F 5.17%, O=C1N/C(=C/c2cccn2-c2ccccc2)C(=O)N1Cc1ccc(F)cc1 15.6%, COc1ccc(NC(=O)CN(C)C(=O)C2CC(=O)N(c3cccc4ccccc34)C2)cc1 (stereo not drawn) 2.19%, COc1cc(C2CC(=O)Nc3cc(C)c(C)cc32)cc(OC)c1OC (stereo not drawn) -9.63%, COc1cc2c(cc1OC)C(c1cccc(OC)c1OC)CC(=O)N2 (stereo not drawn) 2.22%, CC(C)(C)NC(=O)C(c1ccncc1)N(C(=O)CNC(=O)c1ccco1)c1ccc(F)cc1 (stereo not drawn) 5.09%, O=C(NCC(=O)N(c1ccc2c(c1)OCO2)C(C(=O)NC1CCCC1)c1ccncc1)c1ccco1 (stereo not drawn) 21.4%, COc1cccc(NC(=O)CN(C)C(=O)CCCc2nc3ccccc3c(=O)[nH]2)c1 4.69%, CCCCCOc1ccc(C2NC(=O)NC2=O)cc1 (stereo not drawn) 0.64%, CCN(c1ccc(OC)cc1)S(=O)(=O)c1nnc(NC(=O)COc2ccccc2)s1 6.53%, O=C(CN1C(=O)CCSc2ccccc21)Nc1ccc2c(c1)OCCO2 4.27%, COC(=O)c1ccc(COc2ccccc2/C=C(\C#N)C(=O)Nc2c(C)cccc2C)cc1 -2.89%, COC(=O)c1ccc(COc2ccccc2/C=C(\C#N)C(=O)Nc2ccc(C)cc2)cc1 -4.01%, COCCNC(=O)C1(C)Oc2ccccc2NC1=O (stereo not drawn) 1.83%, Cc1oc(-c2ccccc2F)nc1CS(=O)(=O)CC(=O)N1CCN(Cc2ccccc2)CC1 5.89%, CCOC(=O)CN(C(=O)CSc1nnc(COc2ccc(OC)cc2)n1C)c1ccccc1 0.19%, CCOc1ccc(-c2nnn(CC(=O)c3ccc4c(c3)OCCO4)n2)cc1 -11.1%, COc1ccc(-c2nnn(CC(=O)c3ccc4c(c3)OCCO4)n2)cc1OC 21.5%, CN(C)c1ccc(CNC(=O)C2CCN(S(=O)(=O)c3ccc4c(c3)oc(=O)n4C)CC2)cc1 -3.31%, CCC1=NNc2cccc3c(OC)ccc1c23 10.8%, COc1ccc2c3c(cccc13)OCC2=O 24.2%, COc1ccccc1NC(=O)c1nnn(Cc2ccccc2)c1NC(=O)C(F)(F)F 0.14%, CCn1cc(S(=O)(=O)Nc2nc3ccc(OC)cc3s2)cn1 -2.85%, Nc1ccccc1SCc1ccccc1 -5.9%, Cn1c(SCc2ccccc2)nccc1=O 1.19%, CCOC(=O)c1nnc2cc(-c3ccc(Br)cc3)nn2c1C 1.62%, COc1ccccc1OCCSc1nc(N)cc(N)n1 4.3%, COc1ccc2nc3ccccc3nc2c1NC(=O)c1ccc(Br)cc1 -5.53%, COc1ccc2nc3cccc(OC)c3nc2c1 15.1%, CCOC(=O)c1cc(-c2ccco2)nn1-c1ccc(C)cc1 -3.18%, Cc1ccc(-n2nc(-c3ccco3)cc2C(=O)NCc2cccnc2)cc1 9.86%, CN(C)C(=O)CSc1nnc([C@H](Cc2ccccc2)NC(=O)OC(C)(C)C)o1 -2.79%, O=S1(=O)N=C(Nc2ccc(N3CCOCC3)c(Cl)c2)c2ccccc21 12.7%, O=C(CCC(=O)c1cccs1)NCc1ccc(Cl)cc1 1.67%, CCCC(=Nc1ccccc1)C1=C(O)C(C(=O)OC)C(C)(C)CC1=O (stereo not drawn) 26.8%, CCCC(=O)C1=C(O)C(C(=O)OC)C(C)(C)CC1=Nc1ccc(N)cc1 (stereo not drawn) 0.65%, CCCC(=NCc1ccccc1)C1=C(O)C(C(=O)OC)C(C)(C)CC1=O (stereo not drawn) 3.41%, CCC(=NCc1ccccc1)C1=C(O)C(C(=O)OC)C(C)(C)CC1=O (stereo not drawn) 5.76%
